Values joined by “and” are separate entries in the source; they are usually repeats but may differ in a detail not shown here. Identical values can stand only once. The panel holds about 79,000 compounds, 15% with a hit somewhere; the sample as a whole holds those more often. Values without a mark were called inactive. Active and inactive are the calls of the source. No stated cut-off is given here; in the data, active means growth inhibition above about 70%; inactive means the rest.

Assay [1] is described as follows: NCI Yeast Anticancer Drug Screen. Data for the rad50 strain (AID 155).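 Further: 0% = growth of vehicle-only cultures of the same strain.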 The following applies: S. cerevisiae rad50 strain growth inhibition, active compounds read high. The method, boiled down:
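Vehicle-treated cultures provide the reference for the growth inhibition reported for compound-exposed, repair-deficient yeast.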

Assay [2] is described as follows: NCI Yeast Anticancer Drug Screen. Data for the mec2-1 strain (AID 157). To be noted: S. cerevisiae mec2-1 strain, active compounds read high. In outline:
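Vehicle-treated cultures served as reference for growth inhibition of compound-exposed mec2-1 yeast.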

The nature of assay [3]: NCI Yeast Anticancer Drug Screen. Data for the sgs1 mgt1 strain (AID 161).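 Further: 0% = growth of cultures given vehicle only.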 The following applies: S. cerevisiae sgs1 mgt1 strain, active compounds read high. The method, boiled down: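 Genetically altered yeast, compound exposure, growth inhibition relative to vehicle.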
Assay [4] can be described thus: NCI Yeast Anticancer Drug Screen. Data for the cln2 rad14 strain (AID 165).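 Further: 0% = growth equal to vehicle treated cultures.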 To be noted: S. cerevisiae cln2 rad14 strain, active compounds read high. The method, boiled down: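 Each compound was tested on cln2 rad14 yeast. Inhibition of growth was calculated against vehicle-exposed controls.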
A short description of assay [5]: NCI Yeast Anticancer Drug Screen. Data for the bub3 strain (AID 167). The following applies: S. cerevisiae bub3 mutant strain, active compounds read high. In outline: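 Mutant yeast screening strain plus compound; vehicle-treated cultures serve as the 0% inhibition reference.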
A short description of assay [6]: NCI Yeast Anticancer Drug Screen. Data for the mlh1 rad18 strain (AID 175). The following applies: S. cerevisiae mlh1 rad18 strain growth inhibition, active compounds read high. The method, boiled down: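 Vehicle-treated cultures served as the reference for growth inhibition in a yeast strain carrying DNA damage repair alterations exposed to each compound.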
Setting [7] is: at 5.0 µM (retest, dose inferred, filed as 0.5).
Where [8] appears, read: at 50.0 µM (retest, dose inferred, filed as 5.0).

On to `[I][Hg][CH2]C1COCC([CH2][Hg][I])O1` (configuration not stated), for which the growth inhibition is 0% in assay [1] (setting [7]); 5% in assay [1] (setting [8]); 98.7% (active) in assay [1] (at 50.0 µM); 4% in assay [2] (setting [7]); 6% in assay [2] (setting [8]); 99.5% (active) in assay [2] (at 50.0 µM). Also, the growth inhibition in assay [3] (setting [7]) was 0%; in assay [3] (setting [8]), 9%; in assay [3] (at 50.0 µM), 99.2% (active); in assay [4] (setting [7]), -1%; in assay [4] (setting [8]), 7%; in assay [4] (at 50.0 µM), 98.2% (active). Also, the growth inhibition is 5% in assay [5] (setting [7]); -8% in assay [5] (setting [8]); 99.5% (active) in assay [5] (at 50.0 µM); 0% in assay [6] (setting [7]); 7% in assay [6] (setting [8]); 99.2% (active) in assay [6] (at 50.0 µM).
Regarding `CCCCCCCCCCCCCCCC[N+](C)(C)CCBr`, the growth inhibition in assay [1] (setting [7]) was 99% (active); in assay [1] (setting [8]), 98% (active); in assay [1] (at 50.0 µM), 89.2% (active) and 98.8% (active); in assay [2] (setting [7]) it was 99% (active); in assay [2] (setting [8]), 99% (active); in assay [2] (at 50.0 µM), 92.5% (active) and 99.2% (active). Moreover, the growth inhibition in assay [3] (setting [7]) was 99% (active); in assay [3] (setting [8]) it was 99% (active); in assay [3] (at 50.0 µM), 87.2% (active) and 99.3% (active); in assay [4] (setting [7]) it was 99% (active); in assay [4] (setting [8]) it was 99% (active); in assay [4] (at 50.0 µM), 89.2% (active) and 99.2% (active). Also, the growth inhibition was 99% (active) in assay [5] (setting [7]); 99% (active) in assay [5] (setting [8]); 82.3% (active) and 99.1% (active) in assay [5] (at 50.0 µM); 98% (active) in assay [6] (setting [7]); 98% (active) in assay [6] (setting [8]); 92.3% (active) and 99.2% (active) in assay [6] (at 50.0 µM).
In the case of `CC(C)C(=O)CP(=O)(O)O`, the growth inhibition in assay [1] (setting [7]) was -10%; in assay [1] (setting [8]), 6%; in assay [1] (at 50.0 µM) it was -18.1%; in assay [2] (setting [7]), 8%; in assay [2] (setting [8]), -2%; in assay [2] (at 50.0 µM), -22.6%. Also, the growth inhibition in assay [3] (setting [7]) was -9%; in assay [3] (setting [8]), -4%; in assay [3] (at 50.0 µM) it was -30.5%; in assay [4] (setting [7]), -31%; in assay [4] (setting [8]), -13%; in assay [4] (at 50.0 µM), 70.2% (active). In addition, the growth inhibition is 7% in assay [5] (setting [7]); 4% in assay [5] (setting [8]); -21.6% in assay [5] (at 50.0 µM); 7% in assay [6] (setting [7]); 9% in assay [6] (setting [8]); -7.2% in assay [6] (at 50.0 µM).
For `Fc1cccc(C2N(Cc3ccc(N(CCCl)CCCl)cc3Cl)CCCN2Cc2ccc(N(CCCl)CCCl)cc2Cl)c1`, the growth inhibition in assay [1] (setting [7]) was -28%; in assay [1] (setting [8]), 92% (active); in assay [1] (at 50.0 µM) it was 12.7%; in assay [2] (setting [7]), 15%; in assay [2] (setting [8]), 95% (active); in assay [2] (at 50.0 µM), 54.5%. Further, the growth inhibition in assay [3] (setting [7]) is -3%; in assay [3] (setting [8]), 95% (active); in assay [3] (at 50.0 µM), -18.4%; in assay [4] (setting [7]), -5%; in assay [4] (setting [8]) it was 93% (active); in assay [4] (at 50.0 µM) it was -6.1%. The growth inhibition is -2% in assay [5] (setting [7]); 92% (active) in assay [5] (setting [8]); 83.2% (active) in assay [5] (at 50.0 µM); 6% in assay [6] (setting [7]); 94% (active) in assay [6] (setting [8]); 9.15% in assay [6] (at 50.0 µM).
For the compound `O=c1c(O)c(-c2ccccc2)oc2ccccc12.[Pb]`, the growth inhibition in assay [1] (setting [7]) is 3%; in assay [1] (setting [8]) it was 97% (active); in assay [1] (at 50.0 µM), 94.7% (active); in assay [2] (setting [7]), -2%; in assay [2] (setting [8]), 97% (active); in assay [2] (at 50.0 µM) it was 92.6% (active). Also, the growth inhibition in assay [3] (setting [7]) is 6%; in assay [3] (setting [8]), 24%; in assay [3] (at 50.0 µM), 98.4% (active); in assay [4] (setting [7]), -2%; in assay [4] (setting [8]), 98% (active); in assay [4] (at 50.0 µM) it was 47.8%. In addition, the growth inhibition in assay [5] (setting [7]) is -6%; in assay [5] (setting [8]), 98% (active); in assay [5] (at 50.0 µM) it was 96.2% (active); in assay [6] (setting [7]), 8%; in assay [6] (setting [8]), 98% (active); in assay [6] (at 50.0 µM), 98.1% (active).
As for `CC1(C)N=C(N)N=C(N)N1CCCOc1ccc(NC(=O)c2ccc(S(=O)(=O)F)cc2)cc1`, the growth inhibition in assay [1] (setting [7]) is -3%; in assay [1] (setting [8]) it was 12%; in assay [1] (at 50.0 µM), 20.2%; in assay [2] (setting [7]), -6%; in assay [2] (setting [8]), 30%; in assay [2] (at 50.0 µM), 49.5%. For the same compound, the growth inhibition in assay [3] (setting [7]) was -2%; in assay [3] (setting [8]) it was 15%; in assay [3] (at 50.0 µM), 47.8%; in assay [4] (setting [7]), -3%; in assay [4] (setting [8]) it was 0%; in assay [4] (at 50.0 µM) it was -9%. The growth inhibition in assay [5] (setting [7]) was -8%; in assay [5] (setting [8]), -4%; in assay [5] (at 50.0 µM), -8.15%; in assay [6] (setting [7]) it was -5%; in assay [6] (setting [8]), 7%; in assay [6] (at 50.0 µM), 21.4%.
In the case of `Oc1cccc2cccnc12` (tested in a mixture with another compound), the growth inhibition was -6% in assay [1] (setting [7]); 2% in assay [1] (setting [8]); 73.5% (active) in assay [1] (at 50.0 µM); -5% in assay [2] (setting [7]); -6% in assay [2] (setting [8]); 83.8% (active) in assay [2] (at 50.0 µM). The growth inhibition in assay [3] (setting [7]) is -4%; in assay [3] (setting [8]) it was 2%; in assay [3] (at 50.0 µM), 64%; in assay [4] (setting [7]) it was -6%; in assay [4] (setting [8]), -10%; in assay [4] (at 50.0 µM), -20.8%. Moreover, the growth inhibition is -5% in assay [5] (setting [7]); -4% in assay [5] (setting [8]); 89.8% (active) in assay [5] (at 50.0 µM); 0% in assay [6] (setting [7]); -15% in assay [6] (setting [8]); 85.5% (active) in assay [6] (at 50.0 µM).
`O=[N+]([O-])c1cc(S(=O)(=O)F)ccc1S`: the growth inhibition in assay [1] (setting [7]) was -76%; in assay [1] (setting [8]) it was 89% (active); in assay [1] (at 50.0 µM), 91.2% (active); in assay [2] (setting [7]), -32%; in assay [2] (setting [8]), 93% (active); in assay [2] (at 50.0 µM), 77.5% (active). Moreover, the growth inhibition was -34% in assay [3] (setting [7]); 88% (active) in assay [3] (setting [8]); 88.9% (active) in assay [3] (at 50.0 µM); -40% in assay [4] (setting [7]); 90% (active) in assay [4] (setting [8]); 86.7% (active) in assay [4] (at 50.0 µM). The growth inhibition was -59% in assay [5] (setting [7]); 90% (active) in assay [5] (setting [8]); 91.8% (active) in assay [5] (at 50.0 µM); -103% in assay [6] (setting [7]); 92% (active) in assay [6] (setting [8]); 95.8% (active) in assay [6] (at 50.0 µM).
Turning to `S=C(SSC(=S)N1CCCCC1)N1CCCCC1`, the growth inhibition in assay [1] (setting [7]) was 50%; in assay [1] (setting [8]), 99% (active); in assay [1] (at 50.0 µM), 9.4% and 16.8%; in assay [2] (setting [7]), 55%; in assay [2] (setting [8]), 99% (active); in assay [2] (at 50.0 µM) it was 13.6% and 5.4%. Moreover, the growth inhibition is 48% in assay [3] (setting [7]); 99% (active) in assay [3] (setting [8]); 18.5% and 12.8% in assay [3] (at 50.0 µM); 55% in assay [4] (setting [7]); 99% (active) in assay [4] (setting [8]); 24.9% and 19.5% in assay [4] (at 50.0 µM). Also, the growth inhibition in assay [5] (setting [7]) was 70% (active); in assay [5] (setting [8]) it was 99% (active); in assay [5] (at 50.0 µM), 9.8% and 4.25%; in assay [6] (setting [7]), 34%; in assay [6] (setting [8]), 99% (active); in assay [6] (at 50.0 µM), 54.8% and 12.6%.
